{
  "source": "PubChem BioAssay (NCATS)",
  "note": "Inconclusive results are not listed. The source made the active and inactive calls. The call rests on the fitted dose curve; in most records, active means well fitted inhibition curve with a large enough effect; inconclusive means small, poorly fitted or top-dose-only effect; inactive means flat fitted curve, though single readings scatter. On the % scale 0 is the no-effect control and ±100 the full control effect.",
  "data": [
    {"biological_target": "Phospholipid hydroperoxide glutathione peroxidase GPX4 (Homo sapiens) (UniProt P36969)", "sequence (P36969 whole entry, looked up)": "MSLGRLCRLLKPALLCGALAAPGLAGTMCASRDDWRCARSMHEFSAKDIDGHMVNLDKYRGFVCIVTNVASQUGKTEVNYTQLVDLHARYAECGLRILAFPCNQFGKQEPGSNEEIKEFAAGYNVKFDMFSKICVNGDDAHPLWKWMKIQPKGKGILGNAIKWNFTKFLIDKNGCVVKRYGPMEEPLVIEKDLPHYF", "assay": "Primary qHTS Assay for Inhibitors of Recombinant Selenoprotein Glutathione Peroxidase 4 (GPX4) (AID 1845192); further: nearly all actives have a fitted effect of over 65% in size", "conditions": "recombinant GPX4, GR-coupled NADPH fluorescence, 15 min; series mostly up to 50 µM; activity change, negative = inhibition: at the top concentration", "source_text": "Assay Provider: Elias S.J. Arner MD PhD.\nDepartment of Medical Biochemistry and Biophysics\nKarolinska Institutet, Solna, Stockholm, Sweden\nSelenoprotein glutathione peroxidases (GPX), like the ubiquitously expressed GPX1 and the ferroptosis modulator GPX4, enact their antioxidant activities by reducing hydroperoxides using glutathione. […] GPX1 and GPX4 inhibitors have thus shown promise as anti-cancer agents. Existing inhibitors are often promiscuous, or modulate GPX activity only indirectly, so novel direct inhibitors identified through screening against GPX1 and GPX4 could be valuable. Here, we developed optimized glutathione reductase (GR)-coupled GPX assays for the biochemical high-throughput screen (HTS) of almost 12,000 compounds with known mechanisms of action. Initial hits were triaged using a GR counter-screen, assessed for isoform specificity using a separate GPX2 assay, and were assessed for general selenocysteine-targeting activity using a thioredoxin reductase (TXNRD1) assay. With this suite of assays, we identified novel GPX1/GPX2- and GPX4-specific inhibitors and can here present a validated pipeline for future discovery research for selenoprotein-targeting agents.\nSEQUENCE No. (e.g., 1, 2, 3, etc.); […] (e.g., Cells, Incubation, Reagent, etc.); VALUE; DESCRIPTION.\n1; Reagent 1; 3 uL; 333.33 nM GPx4 enzyme or no enzyme control in 1536-well, black, solid Greiner assay plate.\n2; Compound; 25 nL; Kalypsis pin tool (Wako USA) equipped with a 1536-well pin head.\n3; Incubation; 30 min; room temperature.\n4; Reagent 2; 1 uL; 500 nM GR, 5 mM GSH, 2.5 mM NADPH solution\n5; Reagent 3; 1 uL; 2.5 mM CHP in 50% EtOH.\n6; Detection; Fluorescence; ViewLux microplate reader, excitation 340 nm and emission 450 nm.\n7; Incubation; 15 min; room temperature.\n8; Detection; Fluorescence; ViewLux microplate reader, excitation 340 nm and emission 450 nm.\nNOTES (numbers refer to Sequence numbers above)\n1. 3 µL of 333.33 nM GPX4 and 0.016% BSA in assay buffer (50 mM Tris-HCl, 2 mM EDTA (pH 7.5), 150 mM NaCl) was added to columns 3-48 of 1536-well plates using a BioRAPTR Flying Reagent Dispenser (Let's Go Robotics (LGR), Carlsbad, CA). A no-enzyme control (0.01% BSA in TES assay buffer) was added to columns 1-2.\n2. 25 nL, library and DMSO controls were added to each well with a pin tool (Kalypsys).\n3. The assay plates were incubated for 30 minutes at room temperature.\n4. 1 µL of master mix (500 nM glutathione reductase (GR), 5 mM reduced glutathione (GSH), 2.5 mM NADPH in assay buffer) was added.\n5. 1 µL of cumene hydroperoxide (CHP) ([2.5 mM] in 50% EtOH) was then added within 5 minutes to initiate the reaction. Final concentrations were: 200 nM GPX4, 1 mM GSH, 0.5 mM CHP, 0.5 mM NADPH, 100 nM GR, 0.01% BSA.\n6. Initial fluorescence readout (t=0) at 340/450 nm was measured using a ViewLux multimodal detector (PerkinElmer, Waltham, MA).\n8. Endpoint fluorescence readout (t=15) at 340/450 nm was measured 15 min after room temperature incubation.", "values": [
      {"smiles": "COc1cc(C(=O)OCCCN2CCCN(CCCOC(=O)c3cc(OC)c(OC)c(OC)c3)CC2)cc(OC)c1OC", "outcome": "inactive"},
      {"smiles": "CCNC(=O)N1CCN(CCCC(c2ccc(F)cc2)c2ccc(F)cc2)CC1", "activity change, negative = inhibition": "3.77% (inactive)"},
      {"smiles": "COC(=O)[C@@H](N)Cc1ccc(O)c(O)c1", "activity change, negative = inhibition": "-0.37% (inactive)"},
      {"smiles": "CCCCCCCC/C=C\\CCCCCCCC(=O)NCc1ccc(O)c(OC)c1", "activity change, negative = inhibition": "-16.5% (inactive)"},
      {"smiles": "Cc1nnc(SCC2=C(C(=O)O)N3C(=O)[C@@H](NC(=O)Cn4cnnn4)[C@H]3SC2)s1", "outcome": "inactive"},
      {"smiles": "O=c1[nH]c(=O)n([C@H]2C[C@H](O)[C@@H](CO)O2)cc1Br", "outcome": "inactive"},
      {"smiles": "CC(C(=O)O)c1ccc(CC2CCCC2=O)cc1", "note": "(stereo not given)", "outcome": "inactive"},
      {"smiles": "Cc1scc2c1N(C(=O)CN1CCN(C)CC1)c1ccccc1NC2=O", "activity change, negative = inhibition": "-12.6% (inactive)"},
      {"smiles": "O=C(O)CCCCCCCC(=O)O", "outcome": "inactive"},
      {"smiles": "FC(F)(F)c1ccccc1-n1ccnc1", "outcome": "inactive"},
      {"smiles": "CCCN(CCC)C(=O)C(CCC(=O)O)NC(=O)c1ccccc1", "note": "(stereo not given)", "outcome": "inactive"},
      {"smiles": "CCCC(C(=O)OCCN(CC)CC)(c1ccccc1)c1ccccc1", "activity change, negative = inhibition": "-9.72% (inactive)"},
      {"smiles": "CCc1c(C)[nH]c2c1C(=O)C(CN1CCOCC1)CC2", "note": "(stereo not given)", "outcome": "inactive"},
      {"smiles": "COCCOC(=O)C1=C(C)NC(C)=C(C(=O)OC(C)C)C1c1cccc([N+](=O)[O-])c1", "note": "(stereo not given)", "outcome": "inactive"},
      {"smiles": "C[n+]1cc2c3c(ccc2c2ccc4cc5c(cc4c21)OCO5)OCO3", "outcome": "inactive"},
      {"smiles": "CCN(CC)CCNC(=O)c1cc(S(C)(=O)=O)ccc1OC", "outcome": "inactive"},
      {"smiles": "N[C@@H](COP(=O)(O)O)C(=O)O", "activity change, negative = inhibition": "-7.85% (inactive)"},
      {"smiles": "C[C@@H](O)[C@H]1C(=O)N2C(C(=O)O)=C(SCCN=CN)C[C@H]12", "outcome": "inactive"},
      {"smiles": "Fc1ccc(C(c2ccc(F)cc2)N2CCN(C/C=C/c3ccccc3)CC2)cc1", "outcome": "inactive"},
      {"smiles": "NCCCNCCSP(=O)(O)O", "outcome": "inactive"},
      {"smiles": "CCn1nc(C(=O)O)c(=O)c2cc3c(cc21)OCO3", "outcome": "inactive"},
      {"smiles": "COc1cc(Cc2cnc(N)nc2N)cc(OC)c1OC", "outcome": "inactive"},
      {"smiles": "C[N+](C)(C)CCOC(=O)CCC(=O)OCC[N+](C)(C)C", "outcome": "inactive"},
      {"smiles": "COC(=O)[C@H]1[C@H]2C[C@@H]3c4[nH]c5cc(OC)ccc5c4CCN3C[C@H]2C[C@@H](OC(=O)c2cc(OC)c(OC)c(OC)c2)[C@@H]1OC", "outcome": "inactive"},
      {"smiles": "CN1C[C@H](C(=O)N[C@]2(C)O[C@@]3(O)[C@@H]4CCCN4C(=O)[C@H](Cc4ccccc4)N3C2=O)C[C@@H]2c3cccc4[nH]cc(c34)C[C@H]21", "outcome": "inactive"},
      {"smiles": "Cc1cc(C)c(/C=C2\\C(=O)Nc3ccccc32)[nH]1", "outcome": "inactive"},
      {"smiles": "OCCN1CCN(CCCN2c3ccccc3C=Cc3ccccc32)CC1", "outcome": "inactive"},
      {"smiles": "NC(Cc1ccc(Cl)cc1)C(=O)O", "note": "(stereo not given)", "outcome": "inactive"},
      {"smiles": "CCN(CC)CCCN(c1ccccc1)C1Cc2ccccc2C1", "outcome": "inactive"},
      {"smiles": "O=C1NCN(c2ccccc2)C12CCN(CCCC(c1ccc(F)cc1)c1ccc(F)cc1)CC2", "activity change, negative = inhibition": "-1.03% (inactive)"},
      {"smiles": "O=C(O)CN(CCOCCOCCN(CC(=O)O)CC(=O)O)CC(=O)O", "activity change, negative = inhibition": "-10.4% (inactive)"},
      {"smiles": "Cc1ccc(S(=O)(=O)NC(=O)NN2CCCCCC2)cc1", "outcome": "inactive"},
      {"smiles": "CCN(CC)CC(=O)Nc1c(C)cccc1C", "outcome": "inactive"},
      {"smiles": "O=C(O)CN(CCN(CC(=O)O)CC(=O)O)CCN(CC(=O)O)CC(=O)O", "outcome": "inactive"},
      {"smiles": "COCC(=O)O[C@]1(CCN(C)CCCc2nc3ccccc3[nH]2)CCc2cc(F)ccc2[C@@H]1C(C)C", "activity change, negative = inhibition": "-17.2% (inactive)"},
      {"smiles": "CC1=NS(=O)(=O)c2cc(Cl)ccc2N1", "outcome": "inactive"},
      {"smiles": "CC(=O)[C@@]1(O)CC[C@H]2[C@@H]3CCC4=CC(=O)CC[C@]4(C)[C@H]3CC[C@@]21C", "activity change, negative = inhibition": "-5.73% (inactive)"},
      {"smiles": "Cc1nc2ccccn2c(=O)c1CCN1CCC(C(=O)c2ccc(F)cc2)CC1", "outcome": "inactive"},
      {"smiles": "C(=C\\c1ccccc1)/CN1CCN(C(c2ccccc2)c2ccccc2)CC1", "outcome": "inactive"},
      {"smiles": "CCCNC(C)C(=O)Nc1ccccc1C", "note": "(stereo not given)", "outcome": "inactive"}
    ]}
  ]
}
